Assay results published in PubChem BioAssay.
The source made the active and inactive calls.

Key:
[1] = system: PRMT1 (protein arginine N-methyltransferase 1); assay: small molecules binding arginine methyltransferase PRMT1 – biochemical, small-molecule microarray, 635 nm fluorescence, primary screen (AID 1088); details: higher = more signal;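 also: binding of Prmt1 protein to compounds spotted on small-molecule microarray slides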
[2] = growth effects on S. cerevisiae YJM789 – YJM789 clinical isolate, OD600, 24 h, basal, primary screen (AID 1089); details: higher = more signal, called active from +8 up or from −8 down;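 also: growth of clinical yeast isolate S. cerevisiae YJM 789 seeded 1000 cells per well; test concentration not given here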
[3] = S. pombe growth modifiers, basal conditions – strain 972, OD600, 24 h, no modulator, primary screen (AID 1090);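 also: basal condition with compound alone and no growth modifier present; test concentration not given here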; details: S. pombe 972 growth, higher = more signal, called active from +8 up or from −8 down
[4] = budding yeast growth modifiers under rapamycin – strain BY4716, OD600, 96 h, primary screen (AID 1091); also: test concentration not given here; details: S. cerevisiae BY4716 + rapamycin, higher = more signal, called active from +8 up or from −8 down
[5] = target: Torsin-1A-interacting protein 2 (Homo sapiens) (UniProt Q8NFQ8); assay: small molecules binding lysate-expressed LULL1 – cell lysate, human LULL1 lysate, 635/667 nm fluorescence, primary screen (AID 1092); details: small-molecule microarray, hLULL1 lysate binding, 635 nm fluorescence; higher = more signal;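 also: probe is lysate of COS7 cells overexpressing human LULL1; score merges per-feature 667 nm fluorescence with signal-to-noise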
[6] = optical density change of DRC41 E. coli – strain DRC41, OD650, 24 h, E. coli filamentation project, primary screen (AID 1093);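 also: MC1000 strain lacking acrAB efflux and sulA so SOS filamentation is blocked; test concentration not given here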; details: E. coli DRC41 growth, higher = more signal, called active from +8 up or from −8 down
[7] = probe aLefty2 binding to arrayed compounds – biochemical, biotinylated probe, 635/667 nm fluorescence, primary screen (AID 1094); details: small-molecule microarray, higher = more signal;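 also: score merges spot fluorescence near 667 nm with spot signal-to-noise ratio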
[8] = system: Noggin (protein binding on small-molecule microarray); assay: small molecules binding Noggin protein – biochemical, 635/667 nm fluorescence, primary screen (AID 1095); details: 635 nm fluorescence, higher = more signal;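 also: score merges 667 nm feature fluorescence with signal to noise over triplicate slides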
[9] = target: Neurogenic locus notch homolog protein 3 (Homo sapiens) (UniProt Q9UM47); assay: small molecules binding NOTCH3 protein – biochemical, 635/667 nm fluorescence, primary screen (AID 1096); details: small-molecule microarray, 635 nm fluorescence, higher = more signal
[10] = probe aEGFR binding to arrayed compounds – biochemical, biotinylated probe, 635/667 nm fluorescence, primary screen (AID 1097); details: small-molecule microarray, higher = more signal;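 also: probe is a biotinylated anti-EGFR antibody binding compounds printed on slides; score combines fluorescence near 667 nm and signal to noise of each spot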
[11] = system: Plasmodium falciparum Sir2 (PF13_0152, Sir2A); assay: Plasmodium falciparum Sir2A binding compounds – biochemical, small-molecule microarray, 635 nm fluorescence, primary screen (AID 1098); details: fluorescence 635 nm, higher = more signal;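 also: score merges spot fluorescence intensity with its signal-to-noise ratio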
[12] = probe aDKK1 binding to arrayed compounds – biochemical, biotinylated probe, 635/667 nm fluorescence, primary screen (AID 1099); details: small-molecule microarray, higher = more signal;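 also: score merges 667nm spot fluorescence with signal to noise across triplicate slides; reference of the scale not given here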
[13] = probe aCHRDL2 binding to arrayed compounds – biochemical, biotinylated probe, 635/667 nm fluorescence, primary screen (AID 1100); details: small-molecule microarray, higher = more signal
[14] = change in splice reporter luminescence, either direction, cell-based, HEK293, spliceosome inhibition project, primary screen (AID 1101); details: HEK293 splicing luciferase reporter, 24 h, higher = more signal, called active from +8 up or from −8 down;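 also: HEK293 cells carrying a splicing-competent luciferase reporter gene; test concentration not given here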
[15] = target: Fibroblast growth factor 10 (Homo sapiens) (UniProt O15520); assay: compounds binding fibroblast growth factor 10 – biochemical, small-molecule microarray, 635 nm fluorescence, primary screen (AID 1102); details: FGF10 binding, fluorescence 635 nm, higher = more signal
[16] = system: glycogen synthase kinase-3 (GSK3A per assay name; protocol says GSK3B); assay: compounds binding glycogen synthase kinase-3 – biochemical, small-molecule microarray, 635 nm fluorescence, GSK3A, primary screen (AID 1103); details: fluorescence 635 nm, higher = more signal; also: the record names both GSK3A and GSK3B
[17] = target: Epidermal growth factor receptor (Homo sapiens) (UniProt P00533); assay: compounds binding epidermal growth factor receptor – biochemical, small-molecule microarray, 635 nm fluorescence, primary screen (AID 1104); details: EGFR binding, higher = more signal;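 also: score merges 667 nm emission intensity with spot signal to noise over triplicate slides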
[18] = target: Follistatin-related protein 3 (Homo sapiens) (UniProt O95633); assay: compounds binding follistatin-related protein 3 – biochemical, small-molecule microarray, 635 nm fluorescence, primary screen (AID 1105); details: FSTL3 binding, higher = more signal;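 also: score merges emission near 667 nm and signal to noise per printed spot across three slides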
[19] = target: Dickkopf-related protein 1 (Homo sapiens) (UniProt O94907); assay: small molecules binding DKK1 protein – biochemical, small-molecule microarray, 635 nm fluorescence scan, primary screen (AID 1106); details: higher = more signal;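 also: score merges emission near 667 nm with signal to noise over three replicate slides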
[20] = system: Inhibin beta A chain (activin A); assay: small molecules binding activin A – biochemical, small-molecule microarray, 635 nm fluorescence scan, primary screen (AID 1107); details: INHBA, higher = more signal;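 also: mouse activin A protein probed at 4.33 µg/mL on printed slides; score merges bound-protein fluorescence near 667 nm with spot signal-to-noise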

Chain of Dickkopf-related protein 1 (Homo sapiens) (O94907 whole entry, looked up): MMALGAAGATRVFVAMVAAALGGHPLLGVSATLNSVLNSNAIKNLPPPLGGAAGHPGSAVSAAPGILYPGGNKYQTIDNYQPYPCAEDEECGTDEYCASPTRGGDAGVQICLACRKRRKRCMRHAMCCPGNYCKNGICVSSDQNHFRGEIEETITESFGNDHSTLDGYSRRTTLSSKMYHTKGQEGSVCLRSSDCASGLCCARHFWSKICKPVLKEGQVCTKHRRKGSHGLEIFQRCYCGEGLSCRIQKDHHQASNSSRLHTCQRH
Chain of Epidermal growth factor receptor (Homo sapiens) (P00533 whole entry, looked up): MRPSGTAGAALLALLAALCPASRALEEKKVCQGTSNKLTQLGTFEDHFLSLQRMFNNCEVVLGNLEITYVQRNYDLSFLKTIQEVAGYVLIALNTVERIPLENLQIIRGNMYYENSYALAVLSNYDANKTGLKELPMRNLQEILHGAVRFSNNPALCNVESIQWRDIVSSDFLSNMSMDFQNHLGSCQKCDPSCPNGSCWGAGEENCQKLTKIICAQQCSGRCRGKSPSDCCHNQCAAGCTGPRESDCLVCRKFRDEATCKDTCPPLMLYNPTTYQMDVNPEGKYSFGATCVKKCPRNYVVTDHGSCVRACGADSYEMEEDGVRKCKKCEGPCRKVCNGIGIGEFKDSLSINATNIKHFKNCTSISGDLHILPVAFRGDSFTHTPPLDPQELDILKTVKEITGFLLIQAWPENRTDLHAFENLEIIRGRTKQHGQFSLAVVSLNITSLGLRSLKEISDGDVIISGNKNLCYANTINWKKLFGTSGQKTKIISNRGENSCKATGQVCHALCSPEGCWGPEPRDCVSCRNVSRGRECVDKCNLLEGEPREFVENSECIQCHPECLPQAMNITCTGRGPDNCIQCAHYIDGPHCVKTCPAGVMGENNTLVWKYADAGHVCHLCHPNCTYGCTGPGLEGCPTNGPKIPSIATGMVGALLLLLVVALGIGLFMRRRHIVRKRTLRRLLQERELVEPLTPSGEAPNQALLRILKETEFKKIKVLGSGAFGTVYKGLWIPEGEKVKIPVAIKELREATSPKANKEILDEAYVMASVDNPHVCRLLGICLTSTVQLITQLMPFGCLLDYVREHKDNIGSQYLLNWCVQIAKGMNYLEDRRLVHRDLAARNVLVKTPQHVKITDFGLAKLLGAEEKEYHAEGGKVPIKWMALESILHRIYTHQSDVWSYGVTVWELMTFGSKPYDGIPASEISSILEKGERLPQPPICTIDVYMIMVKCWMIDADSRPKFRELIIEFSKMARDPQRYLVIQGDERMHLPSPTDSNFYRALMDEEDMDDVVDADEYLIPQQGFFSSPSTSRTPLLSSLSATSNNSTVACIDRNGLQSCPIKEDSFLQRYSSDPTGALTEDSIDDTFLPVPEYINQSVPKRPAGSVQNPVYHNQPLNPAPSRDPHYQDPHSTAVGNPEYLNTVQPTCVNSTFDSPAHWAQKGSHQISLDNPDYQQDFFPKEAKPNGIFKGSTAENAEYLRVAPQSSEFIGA
Chain of Torsin-1A-interacting protein 2 (Homo sapiens) (Q8NFQ8 whole entry, looked up): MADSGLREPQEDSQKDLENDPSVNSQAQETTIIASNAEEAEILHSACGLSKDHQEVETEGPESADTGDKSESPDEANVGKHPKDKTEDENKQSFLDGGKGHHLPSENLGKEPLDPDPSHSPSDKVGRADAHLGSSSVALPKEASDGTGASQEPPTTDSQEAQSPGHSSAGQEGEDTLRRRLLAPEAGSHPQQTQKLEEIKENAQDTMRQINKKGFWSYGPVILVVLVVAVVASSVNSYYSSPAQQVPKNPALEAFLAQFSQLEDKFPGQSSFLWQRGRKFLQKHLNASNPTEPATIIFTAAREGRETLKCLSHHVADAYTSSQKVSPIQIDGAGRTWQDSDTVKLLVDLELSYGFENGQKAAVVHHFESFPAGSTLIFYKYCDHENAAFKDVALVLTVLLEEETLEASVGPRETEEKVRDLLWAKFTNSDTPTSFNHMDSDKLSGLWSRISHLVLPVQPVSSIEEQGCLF
Chain of Fibroblast growth factor 10 (Homo sapiens) (O15520 whole entry, looked up): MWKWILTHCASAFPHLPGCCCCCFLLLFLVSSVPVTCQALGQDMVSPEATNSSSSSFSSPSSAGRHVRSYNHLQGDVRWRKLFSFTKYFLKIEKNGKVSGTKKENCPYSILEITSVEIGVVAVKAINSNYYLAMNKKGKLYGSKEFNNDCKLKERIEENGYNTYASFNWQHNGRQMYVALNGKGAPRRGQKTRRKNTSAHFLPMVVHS
Chain of Neurogenic locus notch homolog protein 3 (Homo sapiens) (Q9UM47 whole entry, looked up): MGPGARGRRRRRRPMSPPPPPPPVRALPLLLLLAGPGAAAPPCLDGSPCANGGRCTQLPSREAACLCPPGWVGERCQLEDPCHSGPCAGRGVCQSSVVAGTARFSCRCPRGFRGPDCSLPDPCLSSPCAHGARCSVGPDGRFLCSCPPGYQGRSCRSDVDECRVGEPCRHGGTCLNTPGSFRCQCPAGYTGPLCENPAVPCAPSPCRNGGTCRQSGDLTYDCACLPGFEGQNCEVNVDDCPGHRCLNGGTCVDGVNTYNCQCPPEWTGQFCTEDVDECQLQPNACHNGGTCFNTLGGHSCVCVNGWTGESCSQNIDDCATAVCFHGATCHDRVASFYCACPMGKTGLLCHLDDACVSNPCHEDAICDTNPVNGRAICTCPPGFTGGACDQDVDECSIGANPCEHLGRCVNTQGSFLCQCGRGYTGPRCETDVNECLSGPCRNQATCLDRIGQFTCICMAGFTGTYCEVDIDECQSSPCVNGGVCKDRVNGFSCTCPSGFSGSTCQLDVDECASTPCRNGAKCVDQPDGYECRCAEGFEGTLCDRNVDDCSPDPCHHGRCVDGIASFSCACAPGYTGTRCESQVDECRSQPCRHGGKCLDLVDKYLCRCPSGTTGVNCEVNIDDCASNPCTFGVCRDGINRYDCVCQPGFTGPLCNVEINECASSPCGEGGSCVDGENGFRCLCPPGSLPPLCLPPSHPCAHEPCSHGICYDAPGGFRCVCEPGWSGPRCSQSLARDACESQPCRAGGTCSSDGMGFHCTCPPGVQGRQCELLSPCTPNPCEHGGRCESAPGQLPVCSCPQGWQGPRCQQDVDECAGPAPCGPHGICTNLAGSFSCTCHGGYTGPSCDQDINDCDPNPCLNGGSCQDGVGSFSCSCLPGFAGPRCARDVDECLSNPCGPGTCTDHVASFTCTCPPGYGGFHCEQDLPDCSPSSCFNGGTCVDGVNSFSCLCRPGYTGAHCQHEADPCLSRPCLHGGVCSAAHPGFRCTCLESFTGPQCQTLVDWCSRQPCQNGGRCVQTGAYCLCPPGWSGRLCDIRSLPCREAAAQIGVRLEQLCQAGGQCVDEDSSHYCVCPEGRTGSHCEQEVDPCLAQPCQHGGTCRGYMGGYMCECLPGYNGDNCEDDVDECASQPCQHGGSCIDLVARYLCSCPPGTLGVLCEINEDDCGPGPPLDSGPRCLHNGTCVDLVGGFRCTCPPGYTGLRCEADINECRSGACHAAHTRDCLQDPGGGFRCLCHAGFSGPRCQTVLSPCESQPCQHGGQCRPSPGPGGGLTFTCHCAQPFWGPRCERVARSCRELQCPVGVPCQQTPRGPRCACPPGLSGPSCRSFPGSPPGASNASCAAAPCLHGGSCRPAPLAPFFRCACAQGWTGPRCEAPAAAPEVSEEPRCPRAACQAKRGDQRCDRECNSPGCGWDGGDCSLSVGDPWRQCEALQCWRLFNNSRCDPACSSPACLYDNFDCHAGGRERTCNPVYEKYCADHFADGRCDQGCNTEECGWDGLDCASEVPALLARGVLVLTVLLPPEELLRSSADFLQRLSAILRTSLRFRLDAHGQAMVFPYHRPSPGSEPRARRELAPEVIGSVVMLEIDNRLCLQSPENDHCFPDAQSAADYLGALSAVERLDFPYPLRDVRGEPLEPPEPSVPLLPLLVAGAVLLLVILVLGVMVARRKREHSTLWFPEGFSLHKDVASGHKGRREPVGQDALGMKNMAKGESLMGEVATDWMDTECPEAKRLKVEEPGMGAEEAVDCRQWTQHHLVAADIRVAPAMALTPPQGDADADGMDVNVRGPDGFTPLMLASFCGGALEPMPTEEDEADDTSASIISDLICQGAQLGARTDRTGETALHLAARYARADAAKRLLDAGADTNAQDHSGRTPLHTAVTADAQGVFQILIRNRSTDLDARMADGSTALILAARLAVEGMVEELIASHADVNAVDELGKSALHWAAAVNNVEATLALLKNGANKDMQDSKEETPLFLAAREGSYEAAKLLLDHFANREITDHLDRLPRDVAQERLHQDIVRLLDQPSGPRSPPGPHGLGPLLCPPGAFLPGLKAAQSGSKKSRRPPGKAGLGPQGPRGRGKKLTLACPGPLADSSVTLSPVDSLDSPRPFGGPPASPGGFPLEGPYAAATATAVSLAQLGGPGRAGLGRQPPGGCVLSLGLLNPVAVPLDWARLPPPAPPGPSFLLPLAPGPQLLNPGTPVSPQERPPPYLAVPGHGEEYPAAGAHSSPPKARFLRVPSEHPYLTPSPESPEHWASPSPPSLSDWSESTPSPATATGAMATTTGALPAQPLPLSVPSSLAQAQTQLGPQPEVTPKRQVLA
Chain of Follistatin-related protein 3 (Homo sapiens) (O95633 whole entry, looked up): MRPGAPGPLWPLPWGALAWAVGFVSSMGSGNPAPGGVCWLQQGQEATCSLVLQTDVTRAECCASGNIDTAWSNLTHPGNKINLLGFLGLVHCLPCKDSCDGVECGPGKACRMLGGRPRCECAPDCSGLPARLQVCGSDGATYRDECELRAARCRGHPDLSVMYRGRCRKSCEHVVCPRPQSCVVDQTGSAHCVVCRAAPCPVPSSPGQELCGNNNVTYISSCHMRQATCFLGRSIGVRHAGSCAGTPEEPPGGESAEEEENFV

COc1ccc([Si](C)(C)[C@H]2[C@H](CC(=O)N3CCC[C@H]3CO)O[C@@]3(C(=O)N(Cc4ccc(N5C(=O)c6cccc7cccc5c67)cc4)c4ccccc43)[C@@H]2C)cc1
composite z-score [1]: 1.54 | z-score [2]: -0.631 (inactive) | z-score [3]: 0.363 (inactive) | z-score [4]: -0.403 (inactive) | composite z-score [5]: 2.5 | z-score [6]: 0.965 (inactive) | composite z-score [7]: -0.057 | composite z-score [8]: 1.11 | composite z-score [9]: 1.13 | composite z-score [10]: 0.0333 | composite z-score [11]: 1.4 | composite z-score [12]: 0.184 | composite z-score [13]: 0.0075 | z-score [14]: -1.17 (inactive) | composite z-score [15]: 0.651 | composite z-score [16]: 1.2 | composite z-score [17]: 0.6 | composite z-score [18]: 1.35 | composite z-score [19]: 0.736 | composite z-score [20]: 0.4

C[N+](C)(C)CCCCNC(=O)[C@H]1C[C@H]2C(=O)NCC(=O)N2[C@H]1c1ccc(O)cc1
composite z-score [1]: 1.46 | z-score [2]: -0.826 (inactive) | z-score [3]: 0.0918 (inactive) | z-score [4]: -1.71 (inactive) | composite z-score [5]: 1.84 | z-score [6]: 0.509 (inactive) | composite z-score [7]: 0.0823 | composite z-score [8]: 2.01 | composite z-score [9]: 1.04 | composite z-score [10]: 0.154 | composite z-score [11]: 1.29 | composite z-score [12]: 0.0645 | composite z-score [13]: -0.31 | z-score [14]: -1.01 (inactive) | composite z-score [15]: 1.42 | composite z-score [16]: 1.35 | composite z-score [17]: 1.12 | composite z-score [18]: 1.44 | composite z-score [19]: 1.47 | composite z-score [20]: 0.952

COC(=O)[C@@]1(Cc2ccc(OC)cc2)[C@H]2c3cc(C(=O)N4CCCC4)n(CCc4ccc(O)c(OC)c4)c3C[C@H]2CN1C(=O)c1ccccc1
composite z-score [1]: -1.53 | z-score [2]: 0.525 (inactive) | z-score [3]: 0.452 (inactive) | z-score [4]: 0.0019 (inactive) | composite z-score [5]: 2.6 | z-score [6]: -1.13 (inactive) | composite z-score [7]: 0.128 | composite z-score [8]: -0.879 | composite z-score [9]: -0.56 | composite z-score [10]: 0.0055 | composite z-score [11]: -0.0995 | composite z-score [12]: 0.527 | composite z-score [13]: 1.09 | z-score [14]: -0.928 (inactive) | composite z-score [15]: -0.317 | composite z-score [16]: -0.175 | composite z-score [17]: -0.481 | composite z-score [18]: -0.892 | composite z-score [19]: -1.13 | composite z-score [20]: 1.04

COc1ccc([Si](C)(C)[C@H]2[C@H](CCO)O[C@@]3(C(=O)N(Cc4cccc(N5CCOC5=O)c4)c4ccccc43)[C@@H]2C)cc1
composite z-score [1]: 1.39 | z-score [2]: 2.81 (inactive) | z-score [3]: -0.406 (inactive) | z-score [4]: 34 (active) | composite z-score [5]: 2.39 | z-score [6]: 0.228 (inactive) | composite z-score [7]: 0.514 | composite z-score [8]: 0.459 | composite z-score [9]: 1.14 | composite z-score [10]: -0.0973 | composite z-score [11]: 1.17 | composite z-score [12]: -0.165 | composite z-score [13]: -0.339 | z-score [14]: -0.91 (inactive) | composite z-score [15]: 0.997 | composite z-score [16]: 0.808 | composite z-score [17]: 0.0733 | composite z-score [18]: 0.493 | composite z-score [19]: 0.581 | composite z-score [20]: -0.419

O=C(Nc1cc(Br)ccc1C(=O)NCc1cccc(O)c1)c1ccccc1
composite z-score [1]: 1.45 | z-score [2]: 1.06 (inactive) | z-score [3]: -2.4 (inactive) | z-score [4]: 0.537 (inactive) | composite z-score [5]: 2.5 | z-score [6]: 2.81 (inactive) | composite z-score [7]: -0.0291 | composite z-score [8]: -0.0072 | composite z-score [9]: 0.275 | composite z-score [10]: -0.0947 | composite z-score [11]: 0.487 | composite z-score [12]: 0.429 | composite z-score [13]: -0.339 | z-score [14]: -0.419 (inactive) | composite z-score [15]: 0.394 | composite z-score [16]: 0.476 | composite z-score [17]: 0.379 | composite z-score [18]: 0.148 | composite z-score [19]: 0.257 | composite z-score [20]: -0.0621
